This note sets out measurements from PubChem BioAssay (EPA / NIEHS).

A word on the AC50: it is the midpoint of the concentration-response curve, whichever way the signal moves.

Molecules are shown by their SMILES. Records with an inconclusive call do not appear. Calls of active or inactive are those of the source. The calls were made as follows: active = hit-call score of the fitted dose curve at least 0.9, where 1 is the maximum; inconclusive = response in the unintended direction; inactive = score below 0.9.

The subject of experiment [1] is turtle Thyroid Hormone Receptor, alpha (TRa), gene 101949057. As to the kind of experiment: ATG_trTRa_XSP1: Attagene TRANS-FACTORIAL Multi-Species (XSP1) HepG2 Assay for turtle Thyroid Hormone Receptor, alpha (TRa) (AID 2283806). An outline of the steps: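 After 24 h chemical exposure, reporter transcripts were measured by RT-PCR with fluorescent primer extension, HpaI digestion and capillary electrophoresis. Cells were transiently transfected HepG2 expressing exogenous NR-Gal4 chimeras; medium contained 3 nM 6-alpha-fluorotestosterone; fitted upward relative to DMSO.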

A short description of experiment [2]: ATG_XTT_Cytotoxicity_XSP1: Cytotoxicity Assessment in the Attagene TRANS-FACTORIAL Multi-Species (XSP1) HepG2 Assay (AID 2283810). An outline of the steps: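 XTT viability readout taken at 24 hours post-dosing in HepG2 liver cells co-treated with 3 nM 6-alpha-fluorotestosterone. Signal loss relative to DMSO controls reflects cytotoxicity.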
In experiment [3] the target is human Thyroid hormone Receptor beta (TRb), THRB (gene 7068) (UniProt P10828). Kind of experiment: ATG_hTRb_XSP1: Attagene TRANS-FACTORIAL Multi-Species (XSP1) HepG2 Assay for human Thyroid hormone Receptor beta (TRb) (AID 2283808). An outline of the steps: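 Readout is reporter mRNA induction measured by RT-PCR, fluorescent labelling and capillary electrophoresis, fitted upward relative to DMSO. Transiently transfected human HepG2 cells expressing NR-Gal4 chimeras were dosed for 24 h, medium containing 3 nM 6-alpha-fluorotestosterone.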

Experiment [4] deals with zebrafish Androgen Receptor (AR), gene 100005148. Kind of experiment: ATG_zfAR_XSP2: Attagene TRANS-FACTORIAL Multi-Species (XSP2) HepG2 Assay for zebrafish Androgen Receptor (AR) (AID 2283825).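 Also: hits raise reporter mRNA above DMSO so AC50 reflects agonist-type gain.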 An outline of the steps: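 After 24 h compound exposure in medium with 3 nM 6-alpha-fluorotestosterone plus 1.5 nM norgestrel, HepG2 cells carrying zebrafish AR–GAL4 reporter constructs were assessed for reporter mRNA gain by RT-PCR and capillary electrophoresis.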

human Thyroid hormone Receptor beta (TRb), THRB (gene 7068), sequence (P10828 whole entry, looked up, the tested form may be a part): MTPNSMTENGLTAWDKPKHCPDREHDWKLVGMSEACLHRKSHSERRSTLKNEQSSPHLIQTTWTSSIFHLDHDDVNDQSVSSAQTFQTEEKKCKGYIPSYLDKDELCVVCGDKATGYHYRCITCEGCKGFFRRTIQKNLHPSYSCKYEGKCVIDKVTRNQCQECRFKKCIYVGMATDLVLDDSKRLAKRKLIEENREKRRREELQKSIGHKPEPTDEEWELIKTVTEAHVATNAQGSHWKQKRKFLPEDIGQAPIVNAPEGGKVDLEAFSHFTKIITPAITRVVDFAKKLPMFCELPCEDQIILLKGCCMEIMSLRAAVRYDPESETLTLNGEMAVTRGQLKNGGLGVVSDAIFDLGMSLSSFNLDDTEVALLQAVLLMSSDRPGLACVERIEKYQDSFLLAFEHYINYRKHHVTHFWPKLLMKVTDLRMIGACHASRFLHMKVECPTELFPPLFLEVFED

Regarding `Cc1oc(-c2ccccc2)nc1CCOc1ccc(C[C@H](Nc2ccccc2C(=O)c2ccccc2)C(=O)O)cc1`, the outcome in experiment [1] and in experiment [2] was inactive.
`CC[C@H](c1ccc(O)cc1)[C@@H](CC)c1ccc(O)cc1`: the outcome in experiment [1] and in experiment [2] was inactive.
For the compound `CCC(C)(C)C1CCC(O)CC1` (configuration not stated), the call in experiment [3] was inactive.
As for `C#C[C@]1(O)CC[C@H]2[C@@H]3CCC4=CC(=O)CC[C@@H]4[C@H]3CC[C@@]21C`, the AC50 in experiment [4] was 1.84 µM (active).
Take `O=c1c(-c2ccc(O)cc2)coc2cc(O)ccc12`: the compound was classed as inactive in experiment [4].
